A selection: hits, their analogues and other compounds. The true share with any hit is near 9.2%.
NPC1 promoter act: activators of NPC1 promoter. hit rate 2.4% among 320,000. Huh7 NPC1 promoter luciferase reporter, 24 h. AID 485313. Potency, µM (highest dose often 9.22 µM), for inactives: at the top dose activation, most hits filed as activators; also: % of control where 0% means no effect; nearly all actives have a fitted effect of over 60% in size
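Luminescence from an NPC1 promoter-driven luciferase reporter in stably transfected Huh7 cells was measured after 24 h compound treatment at 37 °C, followed by 10 min ambient incubation with luciferase detection reagent.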
Rab9 promoter act: activates the Rab9 promoter; Huh7 Rab9 promoter-luciferase reporter, luminescence, 24 h; Potency, µM (series often up to 9.22 µM), for inactives: at the highest dose activation, negative = inhibition, usual class: activators; hit rate 2.8% among 320,000; also: % of control where 0% means no effect; nearly all actives have a fitted effect of over 60% in size
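Measured in stably transfected Huh7 cells bearing a Rab9 promoter–luciferase construct: 24 h compound treatment at 37 °C, followed by luminescence detection.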
ELG1 genotox: inducers of genotoxicity in HEK293T ELG1-luciferase cells; HEK293T ELG1-luciferase reporter, luminescence, 16 h; Potency, µM (series often up to 46 µM), inactives show top-dose activity change, positive = activation, most hits filed as activators; hit rate 1.3% among 330,000; also: % of control where 0% means no effect; nearly all actives have a fitted effect of over 60% in size
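Step 1: seed 2,000 HEK293T ELG1-luciferase cells per well. Step 2: add compound or DMSO, incubate 16 hr at 37 °C. Step 3: ONE-Glo, 30 min at room temperature, read luminescence.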
ELG1 DNA repair: blocks ELG1-dependent DNA repair in HEK293T cells; HEK293T ELG1-luciferase reporter, luminescence, 16 h; DNA damage induced by 5-fluorouridine; Potency, µM (highest dose often 46.1 µM), without a hit: at the highest dose activity change, negative = inhibition, most hits filed as inhibitors; hit rate 2.3% among 330,000; also: % is scaled to controls: 0 for no effect and ±100 for the full control effect; nearly all actives have a fitted effect of over 55% in size
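HEK293T cells expressing luciferase-tagged ELG1 (2,000/well) received 5-Fluorouridine plus compound or DMSO for 16 hr at 37 °C. Luciferase was read by ONE-Glo luminescence after 30 min at room temperature.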
FLuc counter: firefly luciferase modulation, counter-screen for miR-21 project. P08659. purified FLuc, Km substrates, luminescence inhibition. Potency, µM (top dose mostly 57.5 µM), for inactives: at the top dose activity change, negative = inhibition, hits mostly inhibitors. hit rate 6.9% among 360,000. AID 588342;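 also: plate controls were vehicle for no effect and reference inhibitor for full effect; nearly all actives have a fitted effect of over 55% in size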
Target sequence (P08659 whole entry, looked up): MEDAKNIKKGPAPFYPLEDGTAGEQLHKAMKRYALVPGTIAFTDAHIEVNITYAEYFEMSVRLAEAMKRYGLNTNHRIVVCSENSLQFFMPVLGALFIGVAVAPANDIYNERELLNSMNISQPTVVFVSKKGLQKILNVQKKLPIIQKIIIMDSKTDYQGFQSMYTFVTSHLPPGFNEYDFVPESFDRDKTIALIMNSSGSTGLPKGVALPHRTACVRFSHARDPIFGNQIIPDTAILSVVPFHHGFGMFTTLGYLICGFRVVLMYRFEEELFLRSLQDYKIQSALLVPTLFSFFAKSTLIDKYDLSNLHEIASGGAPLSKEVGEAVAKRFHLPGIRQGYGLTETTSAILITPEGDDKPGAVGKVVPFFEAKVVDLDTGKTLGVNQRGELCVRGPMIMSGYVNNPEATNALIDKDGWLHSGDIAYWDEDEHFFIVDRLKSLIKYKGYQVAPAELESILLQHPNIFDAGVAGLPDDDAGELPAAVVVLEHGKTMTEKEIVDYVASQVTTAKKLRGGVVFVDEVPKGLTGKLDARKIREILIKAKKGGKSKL
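Purified P. pyralis luciferase, 10 nM final, with Km-level 10 uM D-luciferin and 10 uM ATP in 50 mM Tris acetate pH 7.5, 10 mM Mg acetate, 0.01% Tween-20, 0.05% BSA; 6-point qHTS titration about 60 µM downward; luminescence read.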
SMN2 splice enh: increases expression of the SMN2 splice variant. HEK293 SMN2-luciferase splicing reporter, luminescence, 30-36 h. Potency, µM (doses to about 46.1 µM), for the others: at the top dose activity change, positive = activation, usual class: activators. hit rate 2.8% among 210,000; also: % of control where 0% means no effect; nearly all actives have a fitted effect of over 55% in size
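HEK293 cells carry an SMN2 […]–luciferase reporter in which exon 7 inclusion puts luciferase in frame. Cells were plated 10-12 h before compound addition, then incubated 30-36 h at 37C. ONE-Glo luminescence was read; sodium butyrate at 4.5 mM final served as control.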
An asterisk follows results filed as active; ? = inconclusive; · = not tested or not shown; [ ] = another dose, or the depositor's remark. Calls follow the shape of the dose curve; as a rule, active = well fitted curve in the direction sought with a large enough effect; inconclusive = small, poorly fitted or top-dose-only effect, or another doubt; inactive = no such curve, though single readings can be large; an effect the other way counts as inactive or inconclusive. Potency is read from the fitted curve at half-maximal effect.

SMILES | NPC1 promoter act | Rab9 promoter act | ELG1 genotox | ELG1 DNA repair | FLuc counter | SMN2 splice enh
CC(C)=CC(=O)Nc1nnc(C(C)C)s1 | 3.2µM* | 2.5µM* | ? | ? | 12µM* | 11µM*
CCOc1ccc(C(=O)Nc2cc(C)ccn2)cc1 | 0.71µM* | 0.32µM* | -10% | ? | 1.3µM* | ?
CC(C)OC(=O)CSc1ncnc2c1cnn2-c1ccccc1 | 2% | 20% | 27% | 19% | 8.5µM* | -14%
O=C(O)/C=C/c1ccc(/C=C/C(=O)O)cc1 | · | · | · | · | · | 8%
Cc1nc(Nc2ccc(S(N)(=O)=O)cc2)sc1-c1ccccc1 | 28% | 17% | 17% | ? | 21µM* | ·
O=C1C2C3C=CC(CC3)C2C(=O)N1c1ccc(Cl)cc1 (stereo not given) | 5% | 2% | 0% | -7% | -22% | ·
CCOC(=O)c1c(C)[nH]c(CCC(=O)NC(C)c2ccccc2)c1C (stereo not given) | · | · | · | · | -2% | ·
O=C(NCCc1ccccc1)c1ccc2c(c1)N(Cc1ccc(Cl)cc1)C(=O)c1ccccc1S2(=O)=O | · | · | · | · | 2% | 12%
Cc1ccc(-c2noc(CN(C(=O)CCCCCN3C(=O)c4ccccc4C3=O)C(C)C)n2)cc1 | -3% | 0% | -11% | 18µM* | -1% | -34%
CCN(CC(=O)NCc1ccc(F)cc1)C(=O)c1cccnc1SC | 1% | 0% | 0% | 13% | 1% | ·
COc1ccc(C(=O)NC23CC4CC(CC(C4)C2)C3)cc1 | 2% | 18% | 4% | ? | 7.6µM* | ·
Cc1ccc(-c2cc(C(=O)NCCCn3ccnc3)c3ccccc3n2)s1 | 1% | -1% | 0% | -14% | 17µM* | -45%
Cc1cccc(C(=O)NC(=S)Nc2ccc(Cc3ccncc3)cc2)c1 | -3% | 4% | -4% | -1% | ? | -27%
Cc1nc2c(-c3ccccc3)c(C)nn2c(N)c1-c1ccccc1 | 2.2µM* | 1.6µM* | ? | ? | 1.1µM* | 13µM*
CC1(C(=O)Nc2ccc(S(=O)(=O)Nc3ncccn3)cc2)CCCC1 | · | · | 0% | 20% | · | ·
CC(C)(C)NC(=O)c1ccc(C(=O)NC(C)(C)C)cc1 | 3% | -14% | 1% | -6% | 1% | ·
COc1ccc(/C=C2\SC(N3CCCCC3)=NC2=O)cc1OC | 1% | -5% | ? | ? | 11µM* | ·
CCC(C)(C)NC(=O)c1ccc(S(=O)(=O)N(C)c2ccccc2OC)cc1 | · | · | · | · | 0% | -15%
COc1ccc(C(=O)N2CCCC(CCC(=O)NCc3ccccc3F)C2)c(OC)n1 (stereo not given) | -2% | -1% | -2% | 1% | 4% | ·
O=c1[nH]c(Cc2ccccc2)nc2c1oc1ccccc12 | 1% | 14% | 2% | 1% | -6% | 3%
Cc1cc2n(n1)CCC(=O)N2Cc1ccc(C(=O)Nc2ccc(F)cc2F)cc1 | · | · | · | · | 1% | ·
c1ccc(-c2nc(NCc3ccco3)c3ccccc3n2)nc1 | -1% | 3% | -10% | 7.3µM* | -2% | -10%
COc1ccc2c(c1)c(C(C)=O)c(C)n2-c1ccc(C(C)=O)cc1 | 10% | -2% | -21% | ? | 5% | ·
c1ccc2[nH]c(SCC3CCCCO3)nc2c1 (stereo not given) | 1.8µM* | 1.4µM* | ? | ? | 19µM* | 188%
